The text below walks through data of PubChem BioAssay (Tox21).

Each structure is given as a SMILES string. Values joined by “and” are separate entries in the source; they are usually repeats but may differ in a detail not shown here. Identical values can stand only once. Results filed as inconclusive are left out. More than one record can exist for a structure, and the calls need not agree. Active and inactive are the calls of the source. Unless noted, calls follow the shape of the dose curve; as a rule, active = well fitted curve in the direction sought with a large enough effect in the repeat runs; inconclusive = weak or mixed curves; inactive = no such curve, though single readings can be large; an effect the other way counts as inactive or inconclusive.

The nature of experiment [1]: qHTS assay for identifying genotoxic compounds that show differential cytotoxicity against isogenic chicken DT40 cell lines with known DNA damage response pathways - Rev3 mutant cell line (AID 743014; also: nearly all actives have a fitted effect of over 55% in size; also: potency is read from the fitted curve at half-maximal effect). (Quantitative high-throughput screening tests each substance at several concentrations.)
Experiment [2] is described as follows: qHTS assay for identifying genotoxic compounds that show differential cytotoxicity against isogenic chicken DT40 cell lines with known DNA damage response pathways - Rad54/Ku70 mutant cell line (AID 743015). Also: potency is read from the fitted curve at half-maximal effect; nearly all actives have a fitted effect of over 60% in size.
A short description of experiment [3]: qHTS assay to identify small molecule antagonists of the androgen receptor (AR) signaling pathway - cell viability counter screen (AID 743033; also: nearly all actives have a fitted effect of over 45% in size; also: potency is read from the fitted curve at half-maximal effect).
A short description of experiment [4]: qHTS assay to identify small molecule antagonists of the androgen receptor (AR) signaling pathway using the MDA cell line - cell viability counter screen (AID 743041; also: nearly all actives have a fitted effect of over 45% in size). The essentials:
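In this qHTS counter assay, fluorescence intensity after CellTiter-Fluor addition indicated viability of MDA-kb2 AR-luc cells given compounds and R1881 for 16 h at 37C.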

Experiment [5] is described as follows: qHTS assay to identify small molecule antagonists of the thyroid receptor (TR) signaling pathway - cell viability counter screen (AID 743064). Also: nearly all actives have a fitted effect of over 50% in size. Also: potency is read from the fitted curve at half-maximal effect. The essentials:
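Plate GH3.TRE-Luc cells; incubate 4 h at 37 °C; add compound, then T3 to 1 nM final; incubate 23.5 h; add CellTiter-Fluor; incubate 30 min at 37 °C, 5% CO2; read fluorescence.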

Experiment [6] deals with thyroid hormone receptor (rat, GH3 cells). As to the kind of experiment: qHTS assay to identify small molecule agonists of the thyroid receptor (TR) signaling pathway (AID 743066; calls by dose curve).
Experiment [7] is described as follows: qHTS assay to identify small molecule antagonists of the estrogen receptor alpha (ER-alpha) signaling pathway - cell viability counter screen (AID 743074; calls by dose curve;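 also: HEK293 cells carrying ER-alpha-UAS-bla reporter stimulated with 17beta-estradiol; nearly all actives have a fitted effect of over 45% in size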; also: potency is read from the fitted curve at half-maximal effect).
Experiment [8] in a line: qHTS assay to identify small molecule antagonists of the estrogen receptor alpha (ER-alpha) signaling pathway using the BG1 cell line - cell viability counter screen (AID 743081).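 Also: compound given together with 17beta-estradiol as the ER stimulus; series mostly up to about 70 µM; nearly all actives have a fitted effect of over 45% in size.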
Experiment [9] in a line: qHTS assay to identify aromatase inhibitors - cell viability counter screen (AID 743084).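 Also: cells stimulated with testosterone during compound exposure; nearly all actives have a fitted effect of over 55% in size.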 Also: potency is read from the fitted curve at half-maximal effect.
Experiment [10] has as its target Aromatase (Homo sapiens) (UniProt P11511). Put plainly: qHTS assay to identify aromatase inhibitors (AID 743083). Also: nearly all actives have a fitted effect of over 55% in size. Also: potency is read from the fitted curve at half-maximal effect.
The nature of experiment [11]: qHTS assay for identifying genotoxic compounds that show differential cytotoxicity against isogenic chicken DT40 cell lines with known DNA damage response pathways - wild type cell line (AID 743012). Also: nearly all actives have a fitted effect of over 60% in size. Also: potency is read from the fitted curve at half-maximal effect. In a few lines: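 Viability by ATP luminescence (CellTiter-Glo, 30 min RT) after 40 h compound treatment at 37 C/5% CO2, using 300 parental DNA repair-proficient DT40 cells per well.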

For experiment [12], the target named is Estrogen receptor (Homo sapiens) (UniProt P03372). As to the kind of experiment: qHTS assay to identify small molecule antagonists of the estrogen receptor alpha (ER-alpha) signaling pathway (AID 743069; active = well fitted curve in the direction sought with a large enough effect in the signal ratio in the repeat runs, not every such curve was filed as active; the % refers to the signal ratio; also: potency is read from the fitted curve at half-maximal effect). The essentials:
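A 17beta-estradiol challenge was applied right after compound transfer to ER-alpha-UAS-bla HEK293 cells previously kept in charcoal-stripped serum. Plates stood 18 hr at 37C and 5% CO2; fluorescence was read following 2 hr FRET substrate loading at room temperature.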

The target is the same in experiment [13]. Put plainly: qHTS assay to identify small molecule agonists of the estrogen receptor alpha (ER-alpha) signaling pathway (AID 743075; calls by dose curve;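 also: HEK293 GripTite cells with ER-alpha and UAS-driven beta-lactamase reporter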).
Experiment [14] shares this target. Put plainly: qHTS assay to identify small molecule agonists of the estrogen receptor alpha (ER-alpha) signaling pathway using the BG1 cell line (AID 743079). Also: nearly all actives have a fitted effect of over 20% in size.
Experiment [15] is described as follows: qHTS assay to identify small molecule antagonists of the estrogen receptor alpha (ER-alpha) signaling pathway using the BG1 cell line (AID 743080; calls by dose curve;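 also: BG1 cells stimulated with 17beta-estradiol alongside compound; nearly all actives have a fitted effect of over 25% in size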; also: potency is read from the fitted curve at half-maximal effect). In a few lines: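 Luciferase inhibition measured with ONE-Glo after 30 min at RT in BG1Luc4E2 cells given test compounds and 17beta-estradiol for 21.5 h at 37 C; CellTiter-Fluor viability read in the same wells beforehand.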

Experiment [16] has as its target Androgen receptor (Homo sapiens) (UniProt P10275). As to the kind of experiment: qHTS assay to identify small molecule agonists of the androgen receptor (AR) signaling pathway (AID 743036; active = well fitted activation curve with a large enough effect in the signal ratio in the repeat runs, with a control signal flat, not every such curve was filed as active; the % refers to the signal ratio). The essentials: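 Reporter line: GeneBLAzer AR-UAS-bla-GripTite (HEK293). Steps: plate cells, 4 h rest, add compounds, 16 h at 37C, add LiveBLAzer B/G substrate, 2 h at RT, read fluorescence.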

For experiment [17] the target is unchanged. As to the kind of experiment: qHTS assay to identify small molecule agonists of the androgen receptor (AR) signaling pathway using the MDA cell line (AID 743040; also: nearly all actives have a fitted effect of over 20% in size). The essentials:
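Cell-based luciferase reporter: MDA-kb2, MMTV promoter (AR + GR response elements). 16 h compound exposure at 37C; ONE-Glo, 30 min RT, luminescence.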

For experiment [18] the target is unchanged. Put plainly: qHTS assay to identify small molecule antagonists of the androgen receptor (AR) signaling pathway using the MDA cell line (AID 743042; also: nearly all actives have a fitted effect of over 55% in size). The essentials: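 MDA-kb2 cells (human breast carcinoma, stably carrying an MMTV-luciferase reporter responsive to AR and GR) were plated at 3,000 cells/well and preincubated 5 hr at 37C, then given compound plus R1881 agonist for 16 h. ONE-Glo luminescence was read.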

A short description of experiment [19]: qHTS assay to identify small molecule antagonists of the thyroid receptor (TR) signaling pathway (AID 743065). In a few lines:
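GH3.TRE-Luc rat pituitary cells carrying two TR response elements driving luciferase were plated for 4 h, given compound plus 1 nM T3 (final), and incubated 23.5 h at 37 C. ONE-Glo luminescence measured reporter inhibition; CellTiter-Fluor fluorescence tracked cytotoxicity.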

Sequence of Estrogen receptor (Homo sapiens) (P03372 whole entry, looked up): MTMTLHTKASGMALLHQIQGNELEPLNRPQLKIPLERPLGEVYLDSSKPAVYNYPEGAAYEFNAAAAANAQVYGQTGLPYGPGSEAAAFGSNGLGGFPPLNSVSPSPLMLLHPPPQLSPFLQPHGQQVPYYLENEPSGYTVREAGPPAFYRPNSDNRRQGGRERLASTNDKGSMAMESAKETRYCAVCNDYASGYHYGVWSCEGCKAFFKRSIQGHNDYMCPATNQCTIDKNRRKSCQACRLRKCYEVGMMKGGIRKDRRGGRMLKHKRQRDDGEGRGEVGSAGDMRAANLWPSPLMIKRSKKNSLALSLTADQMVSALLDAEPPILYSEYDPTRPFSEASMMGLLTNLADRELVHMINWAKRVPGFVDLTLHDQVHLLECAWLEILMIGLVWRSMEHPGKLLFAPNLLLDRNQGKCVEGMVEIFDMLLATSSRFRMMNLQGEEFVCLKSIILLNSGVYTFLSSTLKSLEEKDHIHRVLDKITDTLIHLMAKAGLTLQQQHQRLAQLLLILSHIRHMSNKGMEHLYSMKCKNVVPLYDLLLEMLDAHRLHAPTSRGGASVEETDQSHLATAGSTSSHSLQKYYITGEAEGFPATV
Sequence of Androgen receptor (Homo sapiens) (P10275 whole entry, looked up): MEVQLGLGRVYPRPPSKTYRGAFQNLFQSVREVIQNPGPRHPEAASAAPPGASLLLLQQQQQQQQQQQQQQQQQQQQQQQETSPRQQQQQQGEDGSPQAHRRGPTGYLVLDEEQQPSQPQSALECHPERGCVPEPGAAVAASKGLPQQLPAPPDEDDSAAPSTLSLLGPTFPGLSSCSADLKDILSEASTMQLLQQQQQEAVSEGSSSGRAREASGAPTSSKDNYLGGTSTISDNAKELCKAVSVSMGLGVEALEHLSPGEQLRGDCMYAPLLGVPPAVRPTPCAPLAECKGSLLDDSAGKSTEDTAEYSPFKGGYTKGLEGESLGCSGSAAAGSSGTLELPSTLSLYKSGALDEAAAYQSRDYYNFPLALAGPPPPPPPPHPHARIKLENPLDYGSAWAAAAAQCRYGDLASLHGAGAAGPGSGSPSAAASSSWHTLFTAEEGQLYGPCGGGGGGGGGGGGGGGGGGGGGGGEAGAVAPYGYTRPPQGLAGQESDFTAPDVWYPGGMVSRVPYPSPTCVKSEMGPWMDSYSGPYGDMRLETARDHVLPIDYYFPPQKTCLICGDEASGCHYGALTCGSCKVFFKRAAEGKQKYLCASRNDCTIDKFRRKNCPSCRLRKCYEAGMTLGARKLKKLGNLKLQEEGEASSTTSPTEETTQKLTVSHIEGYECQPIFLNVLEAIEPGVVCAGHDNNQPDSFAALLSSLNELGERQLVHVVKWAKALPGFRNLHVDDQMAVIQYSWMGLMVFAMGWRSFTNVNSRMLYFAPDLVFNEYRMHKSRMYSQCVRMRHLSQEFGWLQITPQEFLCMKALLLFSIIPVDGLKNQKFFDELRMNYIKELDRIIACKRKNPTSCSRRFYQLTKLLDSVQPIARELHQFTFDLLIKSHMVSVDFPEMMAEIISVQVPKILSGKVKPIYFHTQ
Sequence of Aromatase (Homo sapiens) (P11511 whole entry, looked up): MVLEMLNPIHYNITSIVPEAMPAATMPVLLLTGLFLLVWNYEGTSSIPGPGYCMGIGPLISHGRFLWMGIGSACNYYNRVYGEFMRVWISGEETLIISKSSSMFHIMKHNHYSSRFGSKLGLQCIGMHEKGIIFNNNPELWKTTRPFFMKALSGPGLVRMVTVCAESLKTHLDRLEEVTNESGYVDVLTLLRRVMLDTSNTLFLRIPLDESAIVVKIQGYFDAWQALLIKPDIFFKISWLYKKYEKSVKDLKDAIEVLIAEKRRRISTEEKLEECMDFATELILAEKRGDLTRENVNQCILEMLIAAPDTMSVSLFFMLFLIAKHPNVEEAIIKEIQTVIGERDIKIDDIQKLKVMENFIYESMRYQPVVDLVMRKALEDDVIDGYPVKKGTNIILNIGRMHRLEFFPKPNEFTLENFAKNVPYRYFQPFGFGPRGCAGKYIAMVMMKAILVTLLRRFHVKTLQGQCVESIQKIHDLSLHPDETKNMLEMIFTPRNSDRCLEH

As to `CC(=O)[O-].CC(=O)[O-].O.O.[Cd+2]`, the Potency is 67.6 µM (active) in [1]; 60.3 µM (active) in experiment [2]; 24.2 µM (active) in [3]; 24 µM (active) in experiment [5]; 43 µM (active) in experiment [7]; 42.7 µM (active) in experiment [9]. Further, the Potency result in experiment [4] and in experiment [8] was “inactive” each time. Also, the outcome in experiment [6] was inactive.

Take `[Cd+2].[Cl-].[Cl-]`: the Potency is 13.8 µM (active) and 27.3 µM (active) in experiment [1]; 13.8 µM (active) and 24.3 µM (active) in experiment [2]; 24.8 µM (active) in experiment [3]; 24.5 µM (active) and 30.6 µM (active) in experiment [5]; 54.9 µM (active) and inactive in experiment [10]; 24.5 µM (active) in experiment [9]. The Potency entry in experiment [4] is “inactive”. Moreover, in [6], the outcome was inactive.

For the compound `CSCCCN=C=S`, the Potency in experiment [1] is 27.3 µM (active). The Potency entry in experiment [3], in experiment [4], in [5], in experiment [7] and in [8] was “inactive” each time. In addition, the result in [6] was inactive.

Consider `CCCCCCCCCCCCBr`, for which the Potency in [11] was 27.3 µM (active); in experiment [1], 13.7 µM (active). The Potency entry in [5], in [12], in [13], in experiment [14], in experiment [15] and in experiment [8] was “inactive” throughout. Also, in experiment [9], the Potency result is “inactive”. Besides, in [6], the compound was called inactive.

Consider `O=c1oc2ccccc2c(O)c1Cc1c(O)c2ccccc2oc1=O`, for which the Potency result in experiment [11], in [1], in experiment [3], in experiment [16], in [17] and in [4] was “inactive” in each case. Moreover, the Potency result in [18], in [5], in [8], in experiment [10] and in experiment [9] was “inactive” each time. Further, the Potency in experiment [19] is 11.4 µM (active). For the same compound, the compound was classed as inactive in experiment [6].

Take `C=CC(=O)OCCCCOC(=O)C=C`: the Potency is 27.3 µM (active) in experiment [11]; 27.3 µM (active) in experiment [1]; 17.2 µM (active) in experiment [5]; 43.3 µM (active) in experiment [10]; 48.6 µM (active) in experiment [9]. In addition, the Potency result in experiment [4], in experiment [7], in experiment [13] and in [14] was “inactive” each time.

Turning to `CC(C)(C)C(O)/C(=C\c1ccc(Cl)cc1Cl)n1cncn1` (centres undefined), the Potency in experiment [11] was 18.6 µM (active); in experiment [1], 18.6 µM (active); in experiment [2] it was 18.6 µM (active); in [5], 83 µM (active); in [12] it was 59.3 µM [inhibitor] (active); in experiment [15], 74 µM (active). Also, the Potency was 58.7 µM (active) in experiment [10] and 74 µM (active) in [9]. Also, the Potency result in experiment [4], in experiment [7], in experiment [13] and in experiment [8] was “inactive” in each case.

Consider `Clc1ccc(C(c2ccccc2Cl)C(Cl)(Cl)Cl)cc1` (centres undefined), for which the Potency in [11] was 45.1 µM (active); in experiment [1] it was 45.1 µM (active); in experiment [5] it was 27.5 µM (active) and 40.2 µM (active); in experiment [19], 27.5 µM (active) and 40.2 µM (active). In addition, the Potency entry in [3], in experiment [4], in [12], in [7], in experiment [15] and in experiment [8] was “inactive” in each case. Besides, the Potency entry in experiment [10] and in [9] was “inactive” in each case. Also, the compound was called inactive in experiment [6].

Consider `OC(c1ccc(Cl)cc1)(c1ccc(Cl)cc1)C(Cl)(Cl)Cl`, for which the Potency is 61.1 µM (active) in [11], 48.6 µM (active) in experiment [1], 61.1 µM (active) in experiment [10] and 61.1 µM (active) in experiment [9]. In addition, the Potency entry in [4], in experiment [7] and in experiment [8] was “inactive” throughout. Besides, the compound was called inactive in [6].
